# Records with an inconclusive call do not appear. Some compounds were tested as several samples or in several runs, with calls that do not always agree. Activity calls are given as the source filed them. The calls were made as follows, unless noted: active = hit-call score of the fitted dose curve at least 0.9, where 1 is the maximum; inconclusive = response in the unintended direction; inactive = score below 0.9.
# Key:
# [1] = IUF_NPC2-5_viability_120hr: Viability Assessment at 120 hours in the Leibniz Research Institute for Environmental Medicine (IUF) Neural Progenitor Cell Migration and Differentiation Assay (NPC2-5) (AID 2284312; active = hit-call score of the fitted dose curve at least 0.9, where 1 is the maximum; inactive = score below 0.9)
# Summary of the method: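 Human fetal neural progenitor spheres (0.3 mm) plated on poly-D-lysine/laminin in N2 differentiation medium, exposed 120 h with half-medium refresh at day 3. Viability by alamar blue resazurin fluorescence; 7 concentrations, DMSO max 0.1%.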
# [2] = CCTE_Mundy_HCI_iCellGluta_NOG_NeuriteLength: CCTE's Neurite Outgrowth Assay in iCellGluta cells for Neurite Length, Mundy Lab (AID 2284318)
# Summary of the method: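 Automated high-content imaging of betaIII-tubulin (Alexa Fluor-488) and Hoechst-stained cells gave neurite length, normalized to the DMSO baseline.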
# [3] = CCTE_Deisenroth_5AR_NBTE_acceptor: CCTE's 5alpha-reductase NanoBRET Target Engagement Assay - Autofluorescence Screen, Deisenroth Lab (AID 2284321; active = hit-call score of the fitted dose curve at least 0.9, where 1 is the maximum; inactive = score below 0.9;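 also: compound fluorescence in the acceptor channel under 460 nm excitation flags autofluorescence artifacts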); conditions: actives raise or lower the signal
# Summary of the method: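 Acceptor fluorescence intensity was read as an artifact-detection endpoint. Test chemicals at an assumed nominal 100 uM were excited at 460 nm across three independent runs. Activity was fitted bidirectionally against DMSO.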
# [4] = test system: SRD5A2 (gene 6716); assay: CCTE_Deisenroth_5AR_NBTE_ratio: CCTE's 5alpha-reductase NanoBRET Target Engagement Assay - Ratio, Deisenroth Lab (AID 2284322; active = hit-call score of the fitted dose curve at least 0.9, where 1 is the maximum; inactive = score below 0.9); conditions: actives raise or lower the signal
# Summary of the method: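 SRD5A2-NanoLuc HEK293T; cmpd 10 nM-29.9 uM, 3 h preinc + testosterone tracer 2 h; NanoBRET ratio 650/460; bidirectional fit vs DMSO.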
# [5] = IUF_NPC1_cytotoxicity_72hr: Cytotoxicity Assessment at 72 hours in the Leibniz Research Institute for Environmental Medicine (IUF) Neural Progenitor Cell Proliferation Assay (NPC1) (AID 2284332);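 also: rising LDH signal means more cytotoxicity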
# Summary of the method: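 Readout is fluorescence from LDH-dependent resazurin conversion, sampled from culture medium after compound contact lasting 72 h. Each well holds one 0.25-0.35 mm human progenitor sphere kept at 37C, 5% CO2 with EGF and FGF.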
# [6] = TAMU_PeakParms_SingleDonor1434_Asystole: Texas A&M University (TAMU) 1.5-hr Human Induced Pluripotent Stem Cell (iPSC)-derived Cardiomyocytes Calcium (Ca+2) Flux Assay for Cardiotoxicity: Asystole (quiescence of beating) (AID 2284328)
# Summary of the method: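 Donor 1434 iPSC-cardiomyocytes exposed 90 min at 37C, 5% CO2, to 0.2, 1, 10 and 100 uM in 0.5% DMSO. Ca2+ dye fluorescence gave average peak frequency; POD is EC95, a 95% beat-rate drop versus controls.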
# [7] = VALA_TUBHUV_Antagonist_CellCount: Viability Assessment in the VALA Sciences human Umbilical Vein Endothelial Tubule Formation (TUBHUV) Antagonism Assay (AID 2284310)
# Summary of the method: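 Read-out is imaged cell count after nuclear and CD31 staining, fitted against 0.1% DMSO vehicle. Compounds were added for 3 days, in 10 ng/ml VEGF assay medium, to HUVEC–HDF co-cultures pre-grown 3 days.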
# [8] = VALA_TUBIPS_Antagonist_TubuleLength: VALA Sciences human iPS-derived Endothelial Tubule Formation (TUBIPS) Antagonist Assay (AID 2284313)
# Summary of the method: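 Tubule length was quantified by high-content imaging of CD31- and nuclear-stained cells, with 0.1% DMSO as neutral and 100 uM suramin as inhibition control. Compounds were applied for 3 days, in 10 ng/ml VEGF, to cultures pre-grown 3 days.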
# [9] = VALA_MIGHUV2_Bcatenin: VALA Sciences human Umbilical Vein Endothelial Cell Migration (MIGHUV) Assay, Nuclear Translocation of beta-Catenin after Recovery (AID 2284315)
# Summary of the method: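 Nuclear beta-catenin imaged by immunofluorescence with Hoechst counterstain in fixed HUVEC, 24 h after scratch wounding and chemical addition. Six-point concentration-response in triplicate; activity scored as signal increase over 0.1% DMSO vehicle.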
# [10] = VALA_MIGHUV2_WoundArea: VALA Sciences human Umbilical Vein Endothelial Cell Migration (MIGHUV) Assay, Area of Scratch Wound after Recovery (AID 2284316)
# Summary of the method: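 Wound-area endpoint read by fluorescence imaging of Hoechst-stained nuclei after a 24 h recovery period following scratch of HUVEC monolayers (9000 cells/well). Chemicals dosed within 30 min post-scratch, triplicate 6-point series, 0.1% DMSO vehicle; Cytochalasin D positive control.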
# [11] = VALA_TUBHUV_Antagonist_TubuleLength: VALA Sciences human Umbilical Vein Endothelial Tubule Formation (TUBHUV) Antagonism Assay (AID 2284325)
# Summary of the method: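 Tubule length was imaged via CD31 immunofluorescence after a further 3-day compound exposure in 10 ng/ml VEGF, following 3-day pre-culture of HUVEC with HDF at 1:3. Vehicle 0.1% DMSO; suramin (100 uM) inhibition control.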
# [12] = VALA_MIGHUV1_ScratchOnly_CellCount: Viability Assessment in the VALA Sciences human Umbilical Vein Endothelial Cell Migration (MIGHUV) Assay, Scratch Wound Inhibited Recovery (AID 2284327)
# Summary of the method: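 Hoechst-stained nuclei in the scratch wound were counted by high-content imaging after a 24 h recovery period. Scratched HUVEC monolayers received 6-point concentration series, triplicate, in 0.1% DMSO, fit against DMSO.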
# [13] = VALA_TUBIPS_Antagonist_CellCount: Viability Assessment in the VALA Sciences human iPS-derived Endothelial Tubule Formation (TUBIPS) Antagonism Assay (AID 2284335)
# [14] = VALA_MIGHUV1_ScratchOnly_WoundArea: VALA Sciences human Umbilical Vein Endothelial Cell Migration (MIGHUV) Assay, Area of Scratch Wound Inhibited Recovery (AID 2284336)
# Summary of the method: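 Wound area remaining after 24 h recovery imaged by Hoechst nuclear fluorescence in scratched HUVEC cultures, chemicals added within 30 min of scratching across a 6-point series. Gain of signal fitted against 0.1% DMSO; cytochalasin D positive control.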
# [15] = VALA_TUBHUV_Agonist_TubuleLength: VALA Sciences human Umbilical Vein Endothelial Tubule Formation (TUBHUV) Agonism Assay (AID 2284337)
# Summary of the method: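 Tubule length quantified by CD31 immunofluorescence imaging after fixation. HUVEC-HDF co-cultures (1:3) pre-grown 3 days with 10 ng/ml VEGF, then dosed 3 days in VEGF medium; 0.1 % DMSO vehicle baseline.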
# [16] = VALA_TUBIPS_Agonist_CellCount: Viability Assessment in the VALA Sciences human iPS-derived Endothelial Tubule Formation (TUBIPS) Agonism Assay (AID 2284338)
# [17] = test system: IYD (gene 389434); assay: CCTE_GLTED_hIYD: CCTE's human Iodotyrosine Deiodinase (xIYD) Inhibition Assay, Great Lakes Toxicology and Ecology Division (GLTED) Lab (AID 2284317);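 also: cell-free human IYD enzyme made in baculovirus insect cells; iodide freed from monoiodotyrosine measured by cerium arsenite color change at 420 nm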
# Summary of the method: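 Iodide liberated from monoiodotyrosine by baculovirus-expressed human IYD over 3 h was determined colorimetrically (Sandell-Kolthoff, 420 nm) after Dowex separation; inhibition is loss of signal versus DMSO.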
# [18] = VALA_TUBIPS_Agonist_TubuleLength: VALA Sciences human iPS-derived Endothelial Tubule Formation (TUBIPS) Agonism Assay (AID 2284311)
# Summary of the method: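 Agonist-mode readout is the gain in imaged tubule length versus DMSO baseline. It was measured by fluorescence high-content imaging 72 h after dosing human iPSC-derived endothelial cells.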
# [19] = test system: TTR (gene 7276); assay: CCTE_GLTED_hTTR_0.5uM: CCTE's human Transthyretin (hTTR) Inhibition Assay, with 0.5uM TTR, Great Lakes Toxicology and Ecology Division (GLTED) Lab (AID 2284320; active = hit-call score of the fitted dose curve at least 0.9, where 1 is the maximum; inactive = score below 0.9)
# Summary of the method: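 Probe (ANSA) displacement from 0.5 uM human transthyretin was followed by fluorescence (ex 380, em 475) after a 2 h incubation with chemical. Activity was scored as signal loss and fitted positively relative to DMSO.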
# [20] = VALA_MIGHUV2_CellCount: Viability Assessment in the VALA Sciences human Umbilical Vein Endothelial Cell Migration (MIGHUV) Assay, Area of Scratch Wound after Recovery (AID 2284314)
# Summary of the method: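 Viability read-out: Hoechst-stained nuclei counted by fluorescence imaging after a 24 h recovery period in fixed, scratched HUVEC plates. Compound was dosed within 30 min of scratching at six concentrations (triplicate); DMSO at 0.1 % served as baseline.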
structure (smiles),measurement,setting,value
CCC[CH2][Sn]([Cl])([CH2]CCC)[CH2]CCC,AC50,[1],0.393 µM (active)
same,AC50,[2],0.163 µM (active)
same,AC50,[3],4.25 µM (active)
same,AC50,[4],16.8 µM (active)
same,AC50,[5],637 nM (active)
ClC1=C(Cl)[C@]2(Cl)[C@H]3[C@H]([C@@H]4C=C[C@H]3C4)[C@@]1(Cl)C2(Cl)Cl,outcome,[6],inactive
C[C@]12C=CC3=C4CCC(=O)C=C4CC[C@H]3[C@@H]1CC[C@@H]2O,outcome,[3],inactive
same,outcome,[4],inactive
c1ccc(N=Nc2ccccc2)cc1,outcome,[6],inactive
CC(C)COC(=O)c1ccccc1C(=O)OCC(C)C,outcome,[1],inactive
same,outcome,[2],inactive
CN(C)[C@@H]1C(=O)C(C(N)=O)=C(O)[C@@]2(O)C(=O)C3=C(O)c4c(O)cccc4[C@@](C)(O)[C@H]3C[C@@H]12,AC50,[2],23.3 µM (active)
CO[C@@H]1[C@H](OC(=O)NC(=O)CCl)CC[C@]2(CO2)[C@H]1[C@@]1(C)O[C@@H]1CC=C(C)C,outcome,[7],inactive
same,outcome,[8],inactive
same,AC50,[9],1.29 nM (active)
same,outcome,[10],inactive
same,outcome,[11],inactive
same,outcome,[12],inactive
same,outcome,[13],inactive
same,outcome,[14],inactive
same,outcome,[15],inactive
same,AC50,[16],168 nM (active)
same,outcome,[16],inactive
CCCCOC(=O)c1ccccc1C(=O)OCc1ccccc1,outcome,[1],inactive
same,outcome,[2],inactive
same,outcome,[5],inactive
COc1cc(C=O)cc2c1[C@H](COC(N)=O)[C@]1(OC(C)=O)ON2C[C@H]2[C@@H]1N2C(C)=O,outcome,[3],inactive
same,outcome,[4],inactive
Clc1ccc(C(c2ccc(Cl)cc2)C(Cl)(Cl)Cl)cc1,AC50,[17],35.2 µM (active)
same,outcome,[6],inactive
CNC(=O)Oc1cccc2c1OC(C)(C)C2,outcome,[1],inactive
same,AC50,[2],49.6 µM (active)
same,outcome,[5],inactive
CC(C)(O)c1cnn2c(-c3ccc(F)c(-c4c(F)cccc4C#N)c3)cnc2n1,outcome,[3],inactive
same,AC50,[4],13.5 µM (active)
Clc1ccc(Cl)c(Cl)c1,outcome,[18],inactive
same,outcome,[14],inactive
COC(=O)Nc1nc2ccccc2[nH]1,AC50,[1],12.5 µM (active)
same,outcome,[2],inactive
same,outcome,[5],inactive
[Cl-].[Cl-].[Hg+2],AC50,[3],73.3 µM (active)
same,AC50,[4],75.4 µM (active)
CC(C)(C)C(O)(CCc1ccc(Cl)cc1)Cn1cncn1 (stereo unspecified),outcome,[1],inactive
same,outcome,[6],inactive
same,outcome,[5],inactive
c1ccc2c(c1)-c1cccc3cccc-2c13,outcome,[3],inactive
same,outcome,[4],inactive
Cc1ccc(N)c(N)c1,AC50,[3],50 µM (active)
same,AC50,[4],22.7 µM (active)
Nc1ccc(N=Nc2ccccc2)cc1,outcome,[3],inactive
same,AC50,[4],50 µM (active)
CCNS(=O)(=O)C(F)(F)C(F)(F)C(F)(F)C(F)(F)C(F)(F)C(F)(F)C(F)(F)C(F)(F)F,AC50,[19],1.54 µM (active)
OCCOCCO,outcome,[1],inactive
same,outcome,[5],inactive
COP(=S)(OC)SCN1C(=O)c2ccccc2C1=O,outcome,[1],inactive
same,AC50,[2],92.2 µM (active)
same,outcome,[5],inactive
Cc1cc(N=Nc2ccccc2C)ccc1N,AC50,[3],38.4 µM (active)
same,AC50,[4],50 µM (active)
CCCCCCCCn1sccc1=O,AC50,[3],73.2 µM (active)
same,AC50,[4],71.1 µM (active)
same,outcome,[6],inactive
[O-][Cl+]O,outcome,[1],inactive
same,AC50,[2],24 µM (active)
same,outcome,[5],inactive
Oc1ccc2ccc3cccc4ccc1c2c34,outcome,[7],inactive
same,outcome,[8],inactive
same,outcome,[11],inactive
same,outcome,[13],inactive
same,outcome,[15],inactive
same,outcome,[16],inactive
O=P(OCCCl)(OCCCl)OCCCl,AC50,[7],88.3 µM (active)
same,outcome,[18],inactive
same,outcome,[1],inactive
same,outcome,[8],inactive
same,outcome,[20],inactive
same,outcome,[11],inactive
same,outcome,[5],inactive
same,outcome,[13],inactive
same,outcome,[14],inactive
same,outcome,[15],inactive

# Source: PubChem BioAssay (EPA / NIEHS)
